Laboratory results: PubChem BioAssay (Tox21)
Inconclusive results are not listed. Calls of active or inactive are those of the source. Calls come from the whole dose curve.

Experiments:
[1] = molecular target: Acetylcholinesterase (Homo sapiens) (UniProt P22303); test: Acetylcholinesterase (AChE) small molecule antagonists: colormetric cell-based qHTS assay (AID 1347395); note: nearly all actives have a fitted effect of over 30% in size
Outline: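 In this cell-based qHTS, attached SH-SY5Y cells were treated with test chemicals for 30 min, after which acetylthiocholine hydrolysis was followed by DTNB colour development over 90 min at 37 C.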

[2] = molecular target: Acetylcholinesterase (Homo sapiens) (UniProt P22303); test: Acetylcholinesterase (AChE) small molecule antagonists: enzyme-based qHTS assay (AID 1347397); conditions: Potency: AChE enzyme activity inhibition; outcome: AChE enzyme activity inhibition; note: nearly all actives have a fitted effect of over 55% in size
Outline: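 Absorbance-based detection of thiocholine with DTNB served as the read-out. Recombinant human AChE was exposed to compound for 30 min at RT before a 10 min RT incubation with acetylthiocholine.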

[3] = molecular target: Acetylcholinesterase (Homo sapiens) (UniProt P22303); test: Acetylcholinesterase (AChE) small molecule antagonists: fluorescence cell-based qHTS assay (AID 1347398); conditions: Potency: AChE activity; outcome: AChE activity; note: nearly all actives have a fitted effect of over 50% in size
Outline: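 Fluorimetric cell-based assay: intact SH-SY5Y cells, 30 min compound preincubation at 37 C, acetylthiocholine substrate with thiol probe Thiolite Green, 40 min RT development, fluorescence 490/520 nm.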

[4] = molecular target: Acetylcholinesterase (Homo sapiens) (UniProt P22303); test: Acetylcholinesterase (AChE) small molecule antagonists: enzyme-based qHTS assay with human liver microsomes (AID 1347399); conditions: Potency: qHTS inhibition; outcome: qHTS inhibition; note: nearly all actives have a fitted effect of over 60% in size
Outline: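 Recombinant human AChE (50 mU/mL in the enzyme mix) and human liver microsomes (0.25 mg/mL final) were preincubated with compound and NADPH (0.25 mg/mL final) for 30 min at 37 C. Acetylthiocholine/DTNB was then added; thiocholine was read colorimetrically after 10 min at room temperature.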

Measured: Potency

Chain of Acetylcholinesterase (Homo sapiens) (P22303 whole entry, looked up): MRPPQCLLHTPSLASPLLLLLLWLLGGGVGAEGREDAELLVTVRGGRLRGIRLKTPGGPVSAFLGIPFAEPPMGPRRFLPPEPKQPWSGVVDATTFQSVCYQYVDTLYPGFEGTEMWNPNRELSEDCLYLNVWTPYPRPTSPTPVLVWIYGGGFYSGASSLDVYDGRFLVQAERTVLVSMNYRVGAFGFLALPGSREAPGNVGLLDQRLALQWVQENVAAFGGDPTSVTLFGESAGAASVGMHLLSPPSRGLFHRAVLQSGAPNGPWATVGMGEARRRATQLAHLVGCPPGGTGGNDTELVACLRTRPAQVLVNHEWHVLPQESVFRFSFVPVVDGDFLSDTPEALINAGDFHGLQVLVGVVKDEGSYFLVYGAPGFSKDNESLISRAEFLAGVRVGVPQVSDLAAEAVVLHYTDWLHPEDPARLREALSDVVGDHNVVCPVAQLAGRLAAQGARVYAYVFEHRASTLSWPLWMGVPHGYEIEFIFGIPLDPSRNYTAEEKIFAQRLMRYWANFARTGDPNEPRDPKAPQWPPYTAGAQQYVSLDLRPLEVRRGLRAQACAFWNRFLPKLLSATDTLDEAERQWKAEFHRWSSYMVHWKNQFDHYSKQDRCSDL

CC(=O)c1ccccc1N
inactive: all assays above

CCOC(=O)[C@H](CCc1ccccc1)N[C@@H](C)C(=O)N1Cc2cc(OC)c(OC)cc2C[C@H]1C(=O)O
inactive: all assays above

CCCC(=O)OCc1ccccc1
inactive: all assays above

O=C(OCCc1ccccc1)c1ccccc1
inactive: all assays above

CN1CCN(C(=O)C2CCCCC2)CC1
inactive: all assays above

COCc1ccc(COC)cc1
inactive: all assays above

CCCCC(=O)O[C@]1(C(=O)CO)[C@H](C)C[C@H]2[C@@H]3CCC4=CC(=O)C=C[C@]4(C)[C@@]3(F)[C@@H](O)C[C@@]21C
inactive: all assays above

CN=C(NC#N)NCCSCc1csc(N=C(N)N)n1
inactive: all assays above

OCCCc1cccnc1
inactive: all assays above

CCCCCCCCCOC(C)=O
inactive: all assays above

CCc1cccc(CC)c1NC(=O)C(=O)O
inactive: all assays above

CC(C)NC(=O)c1ccc(C=O)cc1
inactive: all assays above

CC(C)(C)NCC(O)COc1cccc2c1C[C@H](O)[C@H](O)C2 (stereo not given in full)
inactive: all assays above

CCCCCCC(C)Nc1ccc(Nc2ccccc2)cc1 (stereo not given)
inactive: all assays above

CC(C)(C)NCC(O)COc1ccc(NC(=O)NC2CCCCC2)cc1 (stereo not given)
inactive: all assays above
